A selection: hits, their analogues and other compounds. The true share with any hit is near 7.3%.
SMN2 splice up – qHTS Assay for Enhancers of SMN2 Splice Variant Expression | Potency, µM (series often up to 46.1 µM), inactives show top-dose activity change, positive = activation, usual class: activators | 210,000 compounds, 2.8% hits | HEK293 SMN2-luciferase splicing reporter, luminescence, 30-36 h; also: % of control where 0% means no effect; nearly all actives have a fitted effect of over 55% in size
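HEK293 cells carry an SMN2 […]–luciferase reporter in which exon 7 inclusion puts luciferase in frame. Cells were plated 10-12 h before compound addition, then incubated 30-36 h at 37C. ONE-Glo luminescence was read; sodium butyrate at 4.5 mM final served as control.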
Rab9 promoter act – qHTS Assay for Rab9 Promoter Activators. Huh7 Rab9 promoter-luciferase reporter, luminescence, 24 h. Potency, µM (highest dose often 9.22 µM), inactives show at the top dose activation, negative = inhibition, actives largely listed as activators. 320,000 compounds, 2.8% hits. AID 485297, 2010; also: % of control where 0% means no effect; nearly all actives have a fitted effect of over 60% in size
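Promoter activation is measured as luciferase luminescence in Huh7 cells stably transfected with a Rab9 promoter–luciferase construct, following 24 h compound exposure at 37 °C and 10 min reagent incubation at ambient temperature.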
uPA generation – qHTS for Inhibitors of Cell Surface uPA Generation; cell surface uPA generation assay, qHTS; Potency, µM (titrated, usually from 38.3 µM), for inactives: at the highest dose activity change, negative = inhibition, actives largely listed as inhibitors; 330,000 compounds, 0.31% hits; AID 540303, 2011; active = well fitted inhibition curve with a large enough effect; inconclusive = small, poorly fitted or top-dose-only effect; inactive = no such curve, though single readings can be large or run the other way; tested in mouse RAW 264.7 cells; also: % is scaled to controls: 0 for no effect and ±100 for the full control effect; nearly all actives have a fitted effect of over 55% in size
NPC1 promoter act – qHTS Assay for NPC1 Promoter Activators | AID 485313, 2010 | 320,000 compounds, 2.4% hits | Potency, µM (titrated, usually from 9.22 µM), for the others: at the highest dose activation, actives largely listed as activators | Huh7 NPC1 promoter luciferase reporter, 24 h; also: % of control where 0% means no effect; nearly all actives have a fitted effect of over 60% in size
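Cells: Huh7 expressing luciferase under the NPC1 promoter, 1500/well. Seeded 2 h, compound added, incubated 24 h at 37 °C. Luciferase reagent, 10 min ambient, then luminescence.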
ELG1 genotox – qHTS screen for small molecules that induce genotoxicity in human embryonic kidney (HEK293T) cells expressing luciferase-tagged ELG1; HEK293T ELG1-luciferase reporter, luminescence, 16 h; Potency, µM (series often up to 46 µM), inactives show at the highest dose activity change, positive = activation, usual class: activators; 330,000 compounds, 1.3% hits; AID 504466, 2011; also: % of control where 0% means no effect; nearly all actives have a fitted effect of over 60% in size
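16 hr compound incubation (37 °C, 5% CO2) of HEK293T cells carrying luciferase-tagged ELG1; luciferase then measured by ONE-Glo luminescence after 30 min at RT.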
FLuc counter – qHTS profiling assay for firefly luciferase inhibitor/activator using purifed enzyme and Km concentrations of substrates (counterscreen for miR-21 project); purified FLuc, Km substrates, luminescence inhibition; Potency, µM (doses to about 57.5 µM), for inactives: at the highest dose activity change, negative = inhibition, actives largely listed as inhibitors; 360,000 compounds, 6.9% hits;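 also: plate controls were vehicle for no effect and reference inhibitor for full effect; nearly all actives have a fitted effect of over 55% in size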
Target sequence (P08659 whole entry, looked up): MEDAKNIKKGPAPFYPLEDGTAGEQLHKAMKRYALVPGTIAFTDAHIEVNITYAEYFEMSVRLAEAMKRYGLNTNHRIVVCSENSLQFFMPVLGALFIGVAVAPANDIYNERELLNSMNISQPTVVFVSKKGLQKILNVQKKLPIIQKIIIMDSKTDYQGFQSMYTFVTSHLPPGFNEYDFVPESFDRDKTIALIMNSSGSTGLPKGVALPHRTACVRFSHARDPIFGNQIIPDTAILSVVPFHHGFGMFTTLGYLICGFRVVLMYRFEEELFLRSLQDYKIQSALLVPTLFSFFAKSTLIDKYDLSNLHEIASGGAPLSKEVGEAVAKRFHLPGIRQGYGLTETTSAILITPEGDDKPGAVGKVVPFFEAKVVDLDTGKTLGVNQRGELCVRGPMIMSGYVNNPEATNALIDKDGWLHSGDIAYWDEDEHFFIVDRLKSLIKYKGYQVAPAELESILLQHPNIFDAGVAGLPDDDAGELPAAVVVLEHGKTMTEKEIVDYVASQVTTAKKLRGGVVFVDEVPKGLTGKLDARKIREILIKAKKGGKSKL
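Purified P. pyralis luciferase (10nM final) with 10uM D-luciferin and 10uM ATP (Km levels) in 50mM Tris acetate pH 7.5, 10mM Mg acetate, 0.01% Tween-20, 0.05% BSA; qHTS 6-point titration, ~60 µM downward; luminescence read.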
* = called active by the depositor; ? = inconclusive; nt = no result given; [ ] = remark or other dose. Unless noted, calls follow the shape of the dose curve; as a rule, active = well fitted curve in the direction sought with a large enough effect; inconclusive = small, poorly fitted or top-dose-only effect, or another doubt; inactive = no such curve, though single readings can be large; an effect the other way counts as inactive or inconclusive. Potency is read from the fitted curve at half-maximal effect.

SMILES	SMN2 splice up	Rab9 promoter act	uPA generation	NPC1 promoter act	ELG1 genotox	FLuc counter
COc1cccc(-c2nn(-c3ccc(C)cc3)cc2C(=O)N2CCN(C3CCS(=O)(=O)C3)CC2)c1 (configuration not stated)	nt	1.1%	-0.5%	4.9%	-1.9%	15.1µM*
c1cncc(-c2nnc(-c3cccnc3)nn2)c1	-89.8%	4.8%	-14.6%	16.4%	-3.9%	?
COc1cccc(NC(=O)CSc2nnc(-c3cc(C)n(-c4ccccc4)c3C)o2)c1	-42.5%	19.4%	-5.1%	21.3%	15.2%	12µM*
c1ccc(Cn2c(-c3ccco3)nc3nc4ccccc4nc32)cc1	15.8µM*	3.16µM*	-2.7%	3.55µM*	?	2.69µM*
FCCCOc1ccc(-c2nccc(-c3ccc(F)cc3)n2)cc1	4.8%	1.2%	3.1%	-1.3%	1.4%	23.9µM*
Cc1cc(Cl)cc2sc(NC(=O)C3CC3)nc12	nt	4.4%	-5.9%	14.0%	-1.0%	0.9%
Cc1cnc(NC(=O)c2cncc(Br)c2)s1	nt	1.26µM*	-4.6%	2.24µM*	?	8.49µM*
Cc1ccc(C(=O)Oc2cc(C)n(C)c(=O)c2)cc1	-15.1%	-2.8%	1.7%	-7.1%	-2.2%	15.1µM*
Cc1cccc(NCc2ccc(N(C)C)cc2)n1	nt	?	-2.0%	?	18.3µM*	10.7µM*
COc1cccc(N2CCN(C(=O)Cn3ncc4c3-c3ccccc3OC4)CC2)c1	-1.4%	nt	nt	nt	nt	3.6%
COc1ccc(N2C(=O)c3ccccc3NC2c2ccc(OC)c(Cn3nnc4ccccc43)c2)cc1 (configuration not stated)	14.1µM*	?	0.1%	?	13.4%	1.1%
O=C(O)CCCc1nc2ccccc2s1	?	-1.2%	3.2%	-1.3%	3.2%	?
CCCCCc1ccc(-c2ccc(C(=O)Oc3ccc(C(=O)OC)cc3)cc2)nc1	-46.3%	nt	nt	nt	nt	12µM*
CCOCc1c(C(=O)NC2CCCCCC2)oc2ccccc12	-10.0%	9.1%	2.0%	-0.7%	-7.4%	-8.6%
COc1ccc(NC2CS(=O)(=O)CC2NCc2ccccc2)cc1 (configuration not stated)	9.5%	3.8%	0.4%	-2.2%	0.1%	0.9%
O=C(C=Cc1cccc(Cl)c1)c1ccccc1	nt	nt	-11.1%	nt	nt	nt
CC(C)(C)c1csc(NC(=O)c2cccnc2Cl)n1	nt	nt	-6.6%	nt	nt	nt
Cn1ncc(Br)c1C(=O)OCC(=O)Nc1nc(-c2ccccc2)cs1	14.1µM*	-1.2%	-3.8%	21.6%	0.7%	-6.0%
Cc1c(/C(O)=C2/C(=O)C(=O)N(Cc3cccnc3)C2c2cccs2)cnn1-c1ccccc1 (configuration not stated)	-28.7%	3.55µM*	0.4%	?	?	-1.7%[2.3 µM]
CCCn1c(=O)c2sccc2n2c(CCCC(=O)NC3CCC(C)CC3)nnc12 (configuration not stated)	nt	nt	nt	nt	nt	-1.6%
CC(NS(=O)(=O)c1cccc(Cl)c1)C(=O)Nc1ccc(-c2nc3ccccc3s2)cc1 (configuration not stated)	20µM*	2.82µM*	-9.2%	?	?	16.9µM*
COc1ccc(S(=O)(=O)n2nc(C)c(S(=O)(=O)N3CCCCCC3)c2C)cc1C	nt	nt	nt	nt	nt	-17.6%
Cc1ccc(Cn2c(Sc3ncccn3)nc3c2c(=O)[nH]c(=O)n3C)cc1	5.2%	-2.4%	-4.3%	1.1%	-9.7%	3.9%
Cc1ccc(-c2noc(Cn3cc(S(=O)(=O)N4CCCC4)ccc3=O)n2)cc1	nt	0.6%	4.8%	10.0%	10.9%	23.9µM*
Cc1cc(OCC(F)(F)C(F)(F)C(F)(F)C(F)F)nc(N)n1	4.8%	-5.3%	1.6%	-4.8%	5.3%	16.9µM*
SMILES	SMN2 splice up	Rab9 promoter act	uPA generation	NPC1 promoter act	ELG1 genotox	FLuc counter
COc1ccccc1NC(=O)C1=C(C)Nc2nc3ccccc3n2C1c1cccc(OC)c1OC (configuration not stated)	6.4%	nt	nt	nt	nt	-2.5%
CCOc1ccc(C(=O)c2cn(Cc3ccccc3)c3c(F)cc(F)cc3c2=O)cc1	-19.8%	nt	nt	nt	nt	-5.3%
CCc1ccc(NC(=O)C2CCN(c3nn4c(=O)cc(C)nc4s3)CC2)cc1	1.4%	nt	nt	nt	nt	-1.7%
COc1ccc(-c2nn(-c3ccccc3)cc2/C=N/NC(N)=S)cc1OC	76.1%	-21.2%	-8.6%	-21.4%	-0.1%	5.36µM*
N#Cc1c(/N=C\c2ccc(O)c([N+](=O)[O-])c2)sc2c1CCCC2	nt	?	-6.5%	28.1%	11.2%	?
CCOc1ccc2nc(N3CCC(C(=O)N4CCN(C5CCCCC5)CC4)CC3)sc2c1	-16.2%	1.8%	-14.5%	11.5%	4.2%	-18.8%
COc1cc2ccccc2nn1	nt	-3.1%	-1.2%	-6.0%	-2.6%	5.4%
Cc1ccc(C)c(NC(=O)CSc2nc(=O)n(Cc3ccncc3)c3c2CCC3)c1	nt	nt	nt	nt	nt	-1.9%
Cc1ccc(NC(=O)c2ccc(OCC3CCCO3)cc2)c(C)c1 (configuration not stated)	?	?	0.4%	20.8%	13.6%	?
Cc1nn(-c2ccc(N3CCCCC3)nn2)c(C)c1CCC(=O)Nc1ccc(F)c(F)c1	nt	2.51µM*	2.3%	2.51µM*	0.6%	5.36µM*
COc1ccc([C@H]2[C@H](C(=O)OC(C)(C)C)N3N=Cc4ccccc4C3C23C(=O)c2ccccc2C3=O)cc1OC (some centres not stated)	10.0%	-1.5%	34.3%	-0.1%	-2.1%	15.1µM*
COc1ccc(/C=C2\SC(=S)N(CC3CCCO3)C2=O)cc1 (configuration not stated)	nt	25.1%	0.1%	6.0%	9.6%	10.7µM*
Cc1cccnc1NC(=S)Nc1ncccc1C	nt	0.708µM*	-9.5%	1.26µM*	?	13.5µM*
c1ccc(-c2ccc(-c3nccc4ccccc34)[nH]2)cc1	nt	1µM*	nt	?	?	0.151µM*
CC1CC(=O)N(CC(=O)Nc2ccc(F)cc2F)c2ccccc2S1 (configuration not stated)	-11.9%	nt	nt	nt	nt	-7.6%
CCOC(=O)C1CCN(C(=O)/C=C/c2ccc(OC)cc2)CC1	6.31µM*	0.316µM*	-3.7%	0.708µM*	4.11µM*	7.57µM*
CCOc1ccc(NC(=O)c2ccncc2)cc1	-12.5%	4.2%	-1.4%	12.6%	?	?
COCCn1c(C)cc(C(=O)COC(=O)c2c(C)nn(Cc3ccccc3)c2C)c1C	nt	-17.9%	1.5%	-4.8%	-5.2%	?
COC(=O)c1cc(Nc2nc3ccccc3nc2NS(=O)(=O)c2ccc(C)cc2)ccc1Cl	-1.8%	nt	nt	nt	nt	19µM*
COc1ccccc1N1CCN(C(=O)c2ccc3[nH]c(C)c(C)c3c2)CC1	nt	-24.7%	?	-29.3%	?	1.7%
N/C(=N\O)c1ccc(NC(=O)c2ccc(Br)o2)cc1	18.5%	?	-5.5%	?	23.1µM*	16.9µM*
O=C(CSc1cccc[n+]1[O-])Nc1cc([N+](=O)[O-])ccc1Cl	-2.4%	-0.8%	-2.4%	-4.1%	-2.8%	-2.4%
O=C(O)COc1ccc(/C=C/C(=O)c2ccc3ccccc3c2)cc1	nt	13.8%	-16.4%	3.4%	8.2%	0.953µM*
COc1cc2nc(NCc3ccccc3)n3nc(-c4ccccc4)nc3c2cc1OC	8.4%	nt	nt	nt	nt	0.1%
